Consider 48 compounds from PubChem BioAssay AID504332 (National Center for Advancing Translational Sciences (NCATS), 2011).

Among all 350,000 compounds or so, about 31,000 (8.9%) were called active. Roughly 15% stayed inconclusive and do not appear here. What follows is part of a selection rich in actives, with near analogues and random picks from the rest. Where a call stands in place of a potency, no number is given. A number with no mark means an inactive call. Calls follow the shape of the dose curve; as a rule, active = well fitted inhibition curve with a large enough effect; inconclusive = small, poorly fitted or top-dose-only effect; inactive = no such curve, though single readings can be large or run the other way.
Potency is read from the fitted curve at half-maximal effect.

Chain of Histone-lysine N-methyltransferase EHMT2 (Homo sapiens) (Q96KQ7 913-1193 limits assumed): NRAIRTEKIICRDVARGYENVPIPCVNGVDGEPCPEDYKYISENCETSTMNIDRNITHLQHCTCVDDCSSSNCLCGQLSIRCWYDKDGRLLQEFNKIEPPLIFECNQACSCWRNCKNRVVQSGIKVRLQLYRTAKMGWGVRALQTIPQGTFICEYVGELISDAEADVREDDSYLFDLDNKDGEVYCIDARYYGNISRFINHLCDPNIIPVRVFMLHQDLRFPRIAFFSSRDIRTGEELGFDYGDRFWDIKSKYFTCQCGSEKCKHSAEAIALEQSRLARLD

This test has as its target Histone-lysine N-methyltransferase EHMT2 (Homo sapiens) (UniProt Q96KQ7). The experiment in a line: qHTS Assay for Inhibitors of Histone Lysine Methyltransferase G9a. Also: nearly all actives have a fitted effect of over 75% in size. The conditions noted are these: G9a H3K9 monomethylation, AlphaScreen, 2 h; series mostly up to 59 µM. From the text: Methylated lysines, on the N-terminal tails of histone proteins serve as epigenetic markers to recruit factors that can then modify local chromatin structure to lead to functional consequences. G9a and other members of the SUV39 family of the SET domain-containing superfamily of histone lysine methyltransferases (HMT) have been identified to specifically methylate Lys9 of histone H3 (H3K9). G9a catalyzes the mono- and di-methylation of H3K9 in mammalian euchromatic regions, where the resulting H3K9me2 is indicative of transcriptional repression. […] The inhibition of G9a will result in transcriptional activation and work synergistically with DNA methyltransferase and histone deacetylase inhibitors, to kill cancer cells. This qHTS assay for identification of G9a inhibitors is a chemiluminescence based AlphaScreen (PerkinElmer). Methylation of biotinylated-histone peptide is measured through specific antibody-based detection, in conjunction with streptavidin-coated donor and anti-IgG antibody-coated acceptor beads. The method is particularly well suited for detection of inhibitors acting by the desired histone peptide competitive mechanism and is applicable to testing other HMTs. Although AlphaScreen has significant advantages with its utility in a variety of epigenetic target assays, the primary screening data provided in this deposition should be used with caution due to the prevalence of screening artifacts. An AlphaScreen counterscreen is highly recommended to be run against any putative actives to eliminate non specific artifacts. Alternatively, one can use other AlphaScreen assays in PubChem to filter out promiscuous hits. Quinn et al. A chemiluminescence-based method for identification of histone lysine methyltransferase inhibitors. Mol Biosyst 6(5): 782-8. 2010. PMID: 20567762 [2] Baell,Holloway. New substructure filters for removal of pan assay interference compounds (PAINS) from screening libraries and for their exclusion in bioassays. J Med Chem. 53(7):2719-40. 2010. PMID: 20131845 NIH Molecular Libraries Probe Production Network [MLPCN] NIH Chemical Genomics Center [NCGC] Structural Genomics Consortium (SGC) NIH Grant: 5U54 MH084681-02
To each well of a 1,536w plate, 2ul of HMT enzyme (final 20nM) were added, using a nanoliter dispenser. The G9a- and GLP-inhibitor BIX-01294 (CID: 25150857) are used as an intraplate control, with a 16-point titration in duplicate. A Kalypsys pin-tool transferred 23nl of library compound solution in DMSO to each well. Following a 15 min incubation of enzyme with compounds at room temperature, 1ul mixture of b-H3K9 peptide substrate (final 500nM) and SAM cofactor (final 20uM) were added. Reactions were allowed to proceed at room temperature for 2 hours. Methylated b-H3K9 peptide product was detected with 0.5 ug/mL rabbit polyclonal anti-monomethyl histone H3K9 antibody (Abcam Inc., Cambridge, MA) and 20 ug/mL each streptavidin-coated donor and anti-rabbit IgG acceptor AlphaScreen beads. Antibody and beads were added in a 1ul dispense, for a final volume of 4ul, and plates were incubated, protected from the light, for 10 min at room temperature. Microplates were then read on an EnVision multilabel plate reader using the 1,536 plate HTS AlphaScreen aperture (excitation time 80 ms, measurement time 240 ms).
As to `O=C(COC(=O)c1cc2c(s1)CCCC2)NCc1ccccc1Cl`, the Potency result was “inactive”.

Take `Cc1ccc(O)c(NC(=O)c2cc(-c3ccco3)on2)c1`: the Potency result is “inactive”.

Regarding `Cc1ccc(NC(=O)Cn2cnc3nc4c(cc3c2=O)CCCC4)cc1Cl`, the Potency entry is “inactive”.

Turning to `COc1ccc(CNC(=O)C2CC(c3ccc(C(F)(F)F)cc3)=NO2)cc1` (stereo not drawn), the Potency entry was “inactive”.

For `COC(=O)c1scc(-c2ccccc2)c1S(=O)(=O)Nc1ccccc1`, the Potency result was “inactive”.

For the compound `Cc1cc(C)cc(NC(c2nnc(-c3cccc(F)c3)o2)c2ccc(F)cc2Cl)c1` (stereo not drawn), the Potency result is “inactive”.

Take `COC(=O)[C@H](C)[C@H]1C[C@]1(C)[C@H](NC(=O)OCc1ccccc1)c1ccccc1`: the activity, negative = inhibition is 29.2% [at 102 µM].

For the compound `CC1CCN(S(=O)(=O)c2ccc3c(ccn3CCC(=O)NCc3ccc(N(C)C)cc3)c2)CC1`, the Potency was 10 µM (active).

`CC1CN(C(=S)Nc2ccc(S(N)(=O)=O)cc2)CC(C)O1` (stereo not drawn): the activity, negative = inhibition is 38.7% [at 102 µM].

As to `C/C(=N\Nc1cccc(C(=O)O)c1)c1ccc2c(c1)Nc1ccccc1S2`, the Potency was 3.16 µM (active).

Take `Cn1ccnc1SCC(=O)Nc1ccc2c(c1)OCCO2`: the Potency result was “inactive”.

On to `c1cnc(N2CCN(c3ccc4ccccc4n3)CC2)nc1`, for which the Potency entry is “inactive”.

As to `CN(NS(=O)(=O)c1cccs1)c1ncc(C(F)(F)F)cc1Cl`, the Potency result was “inactive”.

As for `Cc1ccc(OCCCCN2CCCCC2)c(Br)c1`, the Potency is 11.2 µM (active).

Take `COc1ccc(NC(=O)c2ccc3nc(CCc4ccccc4)oc3c2)c(OC)c1`: the Potency result is “inactive”.

Regarding `CC(=O)Nc1cccc(-c2csc(Nc3cccc(C)n3)n2)c1`, the activity, negative = inhibition is -3.54% [at 0.0925 µM].

`COc1ccc(C(CNC(=O)c2ccc(S(=O)(=O)Nc3ccccc3C)cc2)N2CCOCC2)cc1` (stereo not drawn): the activity, negative = inhibition was 19% [at 2.33 µM].

With `CCOCCCNC(=O)C(NC(=O)CNC(=O)c1ccccc1)c1ccc(OC)cc1` (stereo not drawn), the Potency was 15.8 µM (active).

With `C/C(CCC(=O)OC[C@H]1O[C@H](C#Cc2ccccc2)C=C[C@@H]1Oc1ccc(C)cc1)=N\OC[C@@H](O)[C@H]1O[C@@H]2OC(C)(C)O[C@@H]2[C@H]1O`, the Potency is 50.1 µM (active).

As for `N#CCCN1CCN(S(=O)(=O)c2ccc(S(=O)(=O)N3CCCC3)cc2)CC1`, the Potency entry was “inactive”.

Take `Cc1ccc(S(=O)(=O)NCC(=O)OCC(=O)N2CCc3ccccc32)cc1`: the Potency entry was “inactive”.

On to `CCOc1ccc(N(CC(=O)NCC2CCCO2)S(=O)(=O)c2ccc(C)cc2)cc1` (stereo not drawn), for which the Potency was 50.1 µM (active).

As to `O=C(CN1CCN(c2ccccc2F)CC1)c1ccc2c(c1)OCO2`, the Potency was 20 µM (active).

`C=CCNC(=S)NNC(=O)c1cc(Cl)ccc1OC`: the Potency entry was “inactive”.

On to `COc1ccc(CCC(=O)NCCc2csc(-c3ccc(Cl)cc3)n2)cc1`, for which the Potency result is “inactive”.

Turning to `CCCn1nnc2sc3c(c2c1=O)CCC(C)C3` (stereo not drawn), the activity, negative = inhibition was 109% [at 102 µM].

`O=C(CC1N=C2c3ccccc3N=C(SCc3ccc(F)cc3)N2C1=O)NCc1cccs1` (stereo not drawn): the Potency entry was “inactive”.

Turning to `CC(C)N1CCC(=NNc2ccc([N+](=O)[O-])cc2S(=O)(=O)N2CCOCC2)CC1`, the Potency is 15.8 µM (active).

As to `Cn1ccsc1=NC(=O)c1cc(S(=O)(=O)N2CCOCC2)ccc1Cl`, the Potency entry is “inactive”.

For `CCCC(=O)N1c2ccc(-c3csc(N)n3)cc2CC1C` (stereo not drawn), the Potency is 70.8 µM (active).

With `Cc1c(NC(=O)C(C)(C)C)cccc1-c1nc2ccccc2s1`, the Potency result is “inactive”.

With `CC(=O)c1sc(NC(=O)CCN2C(=O)C3CC=CCC3C2=O)nc1-c1ccccc1` (stereo not drawn), the activity, negative = inhibition was -8.89% [at 2.33 µM].

On to `COc1cccc(NC(=O)C2C(c3ccccc3)C2(Cl)Cl)c1` (stereo not drawn), for which the activity, negative = inhibition is 0.796% [at 0.501 µM].

Turning to `NS(=O)(=O)c1cccc(NC(=O)COC(=O)/C=C/c2ccco2)c1`, the Potency is 25.1 µM (active).

`CCCC(=O)N1CCN(c2nnc(-c3ccc(C)cc3)c3ccccc23)CC1`: the Potency result was “inactive”.

With `Cn1c(=O)cc(OCC(=O)N2CCN(c3ccccc3)CC2)c2ccccc21`, the Potency result was “inactive”.

In the case of `COc1cccc(NC(=O)CN(C)CC(=O)Nc2ccc3c(c2)CCC3)c1`, the Potency result was “inactive”.

For the compound `CCN1CCc2nc3sc(C(=O)Nc4ccccc4OC(F)(F)F)c(N)c3cc2C1`, the Potency is 14.1 µM (active).

With `CC1CCN(CCC(=O)Nc2ccccc2)CC1`, the activity, negative = inhibition was 6.18% [at 102 µM].

`C=CCn1c(SCC(=O)/C(C#N)=C(\C)N)nc2sc(C)c(C)c2c1=O`: the Potency result was “inactive”.

In the case of `COc1ccc(OC)c(-n2nnc(-c3nc(-c4cc(OC)c(OC)c(OC)c4)no3)c2C)c1`, the Potency entry is “inactive”.

Take `CCC(C(=O)Nc1ccc(C(C)C)cc1)c1ccccc1` (stereo not drawn): the Potency entry was “inactive”.

On to `CC1(C)CC(=O)c2ccc(O)cc2O1`, for which the Potency entry was “inactive”.

For `COc1cc([N+](=O)[O-])cc([N+](=O)[O-])c1NC(=O)N1CCOCC1`, the Potency is 50.1 µM (active).

For `Cc1ccc(OCC(O)CN2CCN(CC(O)COc3ccc(C)cc3Cl)CC2)c(Cl)c1` (stereo not drawn), the Potency entry was “inactive”.

For the compound `O=C(Nc1ccc(-c2nc3cc(NC(=O)c4ccccc4Cl)ccc3o2)cc1)c1ccccc1Cl`, the Potency result is “inactive”.

For `O=S(=O)(NCCS(=O)(=O)N1CCN(c2ccccc2)CC1)c1ccc(Cl)cc1`, the Potency entry is “inactive”.

Take `N#Cc1ccccc1Cn1cnc2nc3c(cc2c1=O)CCCC3`: the Potency result is “inactive”.
